The campaign covered roughly 1,500 compounds. About 460 (31%) were called active. Inconclusive results (about 1%) are left out.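 Rule for the calls: active = curve reaches 40% activation over neutral controls at an AC40 no higher than the top valid tested concentration; inconclusive = no clear call, values can overlap the other calls; inactive = signal moving opposite to the expected increase, and the rest.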 The list is a sample of the results. Potency and affinity values are given separately.

The assay in a line: activators of glucose-dependent insulin secretion, dose response, cell-based, INS-1E, Gaussia luciferase, luminescence, cherry-pick, set 2 (AID 977607).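 Note: 0% = median of the plate neutral control wells.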 To be noted: INS-1E GLuc insulin secretion reporter, 2-3 h, stronger effect = higher value; at 35 µM, 100% = signal doubled over neutral wells unless noted.
With `C[C@@H]1CN([C@H](C)CO)C(=O)CCCn2cc(nn2)CO[C@H]1CN(C)S(=O)(=O)c1cccs1`, the max activation was -22.5% [at 11 µM, 100% = signal doubled over neutral wells] (inactive).
`C[C@@H]1CC2=C(C(=O)OC(C)(C)O2)[C@H](c2ccc(F)cc2)O1`: the max activation is -20.8% [at 0.015 µM, 100% = signal doubled over neutral wells] (inactive).
The same measure for `NC(=O)c1ccsc1NC(=O)COC(=O)CNC(=O)c1ccc(Cl)cc1`: -11.2% [at 0.005 µM, 100% = signal doubled over neutral wells] (inactive); for `CC1(C(=O)NCc2ccccc2)CN(S(C)(=O)=O)CC(=O)N1C1CC1` (stereo not drawn): -10.6% [at 11 µM, 100% = signal doubled over neutral wells] (inactive); for `CCN(CCC(=O)O)c1ccccc1`: -16.1% [at 0.135 µM, 100% = signal doubled over neutral wells] (inactive).
The value for `O=C(Cn1cc(C(F)(F)F)ccc1=O)NCC1CCCO1` (stereo not drawn) was -21% [at 0.015 µM, 100% = signal doubled over neutral wells] (inactive).
The same measure for `CC1=NS(=O)(=O)NC(C)(C)C1`: 51.2% [at 0.42 µM, 100% = signal doubled over neutral wells] (inactive).
Turning to `CCc1ccc(OCC(=O)NC(=S)Nc2ccc(C)cc2C)c(Br)c1`, the max activation was -19.5% [at 0.046 µM, 100% = signal doubled over neutral wells] (inactive).
Turning to `COc1ccc(CCNC(=O)COC(=O)c2cncc(Br)c2)cc1OC`, the max activation is -19.1% (inactive).
Turning to `COCCN(CCOC)Cc1cc(=O)oc2cc(OC)c(Cl)cc12`, the max activation is 13.5% [at 11 µM, 100% = signal doubled over neutral wells] (inactive).
With `O=C(COC(=O)C1CCC1)NC(=O)c1ccccc1`, the max activation is -14.8% [at 11 µM, 100% = signal doubled over neutral wells] (inactive).
As to `Cc1ccc(OCC(=O)NC(C)c2ccccc2)cc1` (stereo not drawn), the max activation was 22.7% [at 0.005 µM, 100% = signal doubled over neutral wells] (inactive).
On to `CN(C)C(=O)COC(=O)c1cccnc1Nc1ccccc1F`, for which the max activation is -17.2% [at 3.8 µM, 100% = signal doubled over neutral wells] (inactive).
The same measure for `CN(C)N1C(N)=C(C#N)C(c2ccc(F)cc2)C2=C1CCCC2=O` (stereo not drawn): 30.5% [at 11 µM, 100% = signal doubled over neutral wells] (inactive); for `CN1CCC(N(C)S(=O)(=O)c2ccc(NC(=O)COc3cccc(Cl)c3)cc2)CC1`: -15.6% (inactive); for `CCOC(=O)Nc1ccc2c(c1)Sc1ccccc1N2C(=O)CCN1CCOCC1`: -19.4% [at 0.0016 µM, 100% = signal doubled over neutral wells] (inactive).
Turning to `O=C(N1CCOCC1)N1CCN(c2ccccn2)CC1`, the max activation was 26.8% [at 1.2 µM, 100% = signal doubled over neutral wells] (inactive).
As to `CC(C)OCC(O)CN1CCC(Cc2ccccc2)CC1` (stereo not drawn), the max activation was -7.86% [at 0.005 µM, 100% = signal doubled over neutral wells] (inactive).
Regarding `COc1ccc(CNC(=O)c2cnn3c(C(F)F)cc(C)nc23)cc1`, the max activation is 24.2% (inactive).
As for `CC(=O)N1CCN(c2nnc(-c3ccccc3)c3ccccc23)CC1`, the max activation is -13.9% [at 0.005 µM, 100% = signal doubled over neutral wells] (inactive).
As to `CCOC(=O)c1c(C)[nH]c(C(=O)COC(=O)c2cnccn2)c1C`, the max activation was 27% (inactive).
With `CCCCn1c(-c2ccncc2)nc2c1c(=O)[nH]c(=O)n2CC(C)C`, the max activation is -13.3% [at 3.8 µM, 100% = signal doubled over neutral wells] (inactive).
For the compound `COc1cc(OC)c(OC)cc1/C=N/n1c(C)nc2ccccc2c1=O`, the max activation is -20.7% [at 0.42 µM, 100% = signal doubled over neutral wells] (inactive).
Take `CCCc1cc(NCC2CCCO2)n2c(nc3ccccc32)c1C#N` (stereo not drawn): the max activation is -13% [at 0.015 µM, 100% = signal doubled over neutral wells] (inactive).
Regarding `O=C(Cc1ccsc1)NNC(=O)c1ccccc1Cl`, the max activation is -13.6% (inactive).
For `O=C(NCc1ccco1)c1ccc2c(=O)n(CCC3=CCCCC3)c(=O)[nH]c2c1`, the max activation is -21.9% (inactive).
Take `Cc1cc2nc(-c3ccc(Cl)cc3)c(Cc3ccsc3)n2c(C)c1Br`: the max activation was -39.9% [at 11 µM, 100% = signal doubled over neutral wells] (inactive).
Consider `COc1ccc(C(=O)NCC(=O)OCC(=O)Nc2sccc2C#N)cc1OC`, for which the max activation is 24.5% (inactive).
For `COc1ccc(C(=O)NCC(=O)OCC(=O)NC2CCCCCC2)cc1OC`, the max activation was 19.5% (inactive).
Consider `COc1ccc2[nH]c3c(NCCCN4CCCC4=O)ncnc3c2c1`, for which the max activation was 11.2% [at 1.2 µM, 100% = signal doubled over neutral wells] (inactive).
Take `Cc1ccc(S(=O)(=O)/N=C(/Nc2cccc(O)c2)c2ccccc2)cc1`: the max activation is 48.6% (inactive).
Consider `COc1cc(C(=O)Nc2cc(C(F)(F)F)ccc2N2CCOCC2)ccc1OCC(=O)N1CCOCC1`, for which the max activation is -13.6% [at 3.8 µM, 100% = signal doubled over neutral wells] (inactive).
As to `Cc1ccc(C)c(S(=O)(=O)Nc2ccc(C(=O)N3CCC3)cc2)c1`, the max activation is 27.7% (inactive).
For `Cc1c(-c2cccc(Cl)c2)nc2ccccc2c1C(=O)NC1CC1`, the max activation was 35.1% [at 1.2 µM, 100% = signal doubled over neutral wells] (inactive).
As for `Cc1cc(C)cc(Cn2c3ccc(NC(=S)NCc4ccccc4F)cc3c(=O)n2C)c1`, the max activation was -51.1% (inactive).
Consider `O=c1c2[nH]cnc2n(-c2ccc(F)cc2)c(=O)n1Cc1ccccc1`, for which the max activation is 25.9% [at 0.42 µM, 100% = signal doubled over neutral wells] (inactive).
`COC(=O)c1cccc(-n2c(=O)n(Cc3ccccc3)c(=O)c3[nH]cnc32)c1C`: the max activation was 38.9% [at 11 µM, 100% = signal doubled over neutral wells] (inactive).
The same measure for `CN(Cc1ccccc1)c1ncnc2[nH]ncc12`: 19.1% [at 3.8 µM, 100% = signal doubled over neutral wells] (inactive); for `Nn1c(C2CCCCC2)nc2ccccc2c1=O`: -24.8% [at 0.42 µM, 100% = signal doubled over neutral wells] (inactive); for `CC(O)c1nc2ccccc2n1C1CCCCC1` (stereo not drawn): -13.8% [at 3.8 µM, 100% = signal doubled over neutral wells] (inactive).
For `O=C(O)COc1ccc2c3c(c(=O)oc2c1)CCC3`, the max activation was -18% (inactive).
The same measure for `CCOC(=O)Cc1cc(=O)n2[nH]c(-c3ccc(C)cc3)cc2n1`: 26.5% [at 0.015 µM, 100% = signal doubled over neutral wells] (inactive).
Consider `O=C(CCS(=O)(=O)c1ccc(Cl)cc1)Nc1ccc(N2CCOCC2)cc1`, for which the max activation is 26.5% [at 0.0016 µM, 100% = signal doubled over neutral wells] (inactive).
The value for `CCOc1ccc(CCNC(=O)CCC(=O)c2cccs2)cc1OCC` was -10.4% [at 0.0016 µM, 100% = signal doubled over neutral wells] (inactive).
For `O=C(NCCc1ccccc1)c1cc(-c2ccc3c(c2)OCO3)on1`, the max activation was -16.8% [at 0.015 µM, 100% = signal doubled over neutral wells] (inactive).
`CCOc1cccc2cc(C(=O)Nc3cc(C)on3)c(=O)oc12`: the max activation was -15.3% [at 0.42 µM, 100% = signal doubled over neutral wells] (inactive).
The same measure for `CC(=O)Cc1nsc(NC(=O)c2ccc(-c3cccc(Cl)c3)o2)n1`: -41.3% (inactive); for `C=CCNC(=O)c1cc(-c2ccc3c(c2)OCO3)on1`: -23.5% (inactive); for `CCc1cc2c(COC(=O)c3cccc(S(C)(=O)=O)c3)cc(=O)oc2cc1O`: -21.8% (inactive).
Take `COCCNc1nc(NCCCN2CCCC2=O)c2sccc2n1`: the max activation was -21.2% [at 0.005 µM, 100% = signal doubled over neutral wells] (inactive).
`CN(C)c1ncnc2sc(-c3ccccc3)cc12`: the max activation was 75.3% (inactive).
Take `CCOC(=O)c1cnc2c(cnn2C)c1Oc1ccc(OC)cc1`: the max activation was -8.37% [at 0.135 µM, 100% = signal doubled over neutral wells] (inactive).
For `C=C(C)n1c(=O)n(Cc2ccccc2C)c2ccccc21`, the max activation is -20.9% [at 0.0016 µM, 100% = signal doubled over neutral wells] (inactive).
The same measure for `COc1ccc(CC(=O)OCC(=O)N2CCc3ccccc32)cc1OC`: -17.9% [at 0.135 µM, 100% = signal doubled over neutral wells] (inactive).
The value for `COc1ccc(CN(C)C(=O)CCN=C2NS(=O)(=O)c3ccccc32)c(OC)c1` was -22.4% [at 0.015 µM, 100% = signal doubled over neutral wells] (inactive); that for `O=C1Nc2ccccc2N(C(=O)c2ccc3ccccc3c2)C1c1nc2ccccc2[nH]1` (stereo not drawn) was -24.4% [at 11 µM, 100% = signal doubled over neutral wells] (inactive).
Consider `CC1=C(C(=O)N2CCOCC2)CC(CC(=O)NCCCN(C)C)C(=O)N1CCCN1CCCC1=O` (stereo not drawn), for which the max activation is -20.9% (inactive).
In the case of `Cc1cc(Br)ccc1NC(=O)CN(C)C(=O)C1CSC2(C)CCC(=O)N12` (stereo not drawn), the max activation was -12.1% [at 0.015 µM, 100% = signal doubled over neutral wells] (inactive).

These data come from PubChem BioAssay AID977607 (Broad Institute, 2014).
